High-throughput results as filed in PubChem BioAssay.
Sampled rows, rich in hits. Any-hit rate of the full collection: about 4%.
MITF act: activators of MITF-driven TRPM1 promoter activity in SK-MEL-5 cells | SK-MEL-5 TRPM1-promoter luciferase, 24 h; % of positive control, neutral wells = 0 | activation, % at 12.5 µM | 300,000 compounds, 0.75% hits;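 active = mean activation of at least 80% with every replicate also reaching 80%; inconclusive = mean reaches 80% but some replicate falls short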;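 also: 0% = neutral control wells and 100% = parthenolide positive control wells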
esBAF inh: inhibitors of esBAF chromatin remodeling in mouse ES cells; reporter increase, % at 12.5 µM; 350,000 compounds, 2% hits; Bmi1-luciferase knock-in reporter, 24 h; 100% = twice the neutral-well signal; AID 602393; in the data active = activation above about 40%; inconclusive = no clear call, values can overlap the other calls;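 also: 0% = median of the plate's neutral control wells and 100% = double that signal; a rise in the Bmi1 reporter signal indicates esBAF inhibition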
PAX8 reporter: PAX8 transcriptional activity inhibition. 360,000 compounds, 1.2% hits. AID 652154. inhibition, % at 12.6 µM. RMG-I TPO-luciferase reporter, SteadyGlo, 24 h;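 active = mean replicate inhibition at least 60% with every replicate also reaching 60%; inconclusive = only one of the two criteria is met; inactive = mean below 60% and not all replicates reaching 60%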;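 also: luciferase light reporting Pax8 driven TPO promoter activity; plate controls were median of neutral control wells for no effect and mitoxantrone controls for full effect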
EWS-Fli inh: blocks EWS/Fli oncoprotein-driven transcription; A673 NR0B1-luciferase reporter, viability-normalised; inhibition, % at 12.6 µM; 350,000 compounds, 0.67% hits; AID 651661;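 active = mean inhibition of at least 50% after viability correction, with every replicate also passing that limit; inconclusive = mean reaches 50% but only one of two replicates passes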;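 also: firefly luciferase signal divided by Alamar Blue viability fluorescence both relative to DMSO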
TRPM1 prom inh: MITF TRPM1 promoter inhibition in SK-MEL-5 cells; SK-MEL-5 TRPM1 promoter luciferase, 24 h; AID 488899; 330,000 compounds, 0.83% hits; inhibition, % at 12.5 µM;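 active = mean inhibition across replicates of 60% or more, whatever share of single replicates reaches that level; inconclusive = some that reach 60%, reason not given; inactive = mean inhibition across replicates below 60%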
Wnt act: activators of Wnt/beta-catenin signaling | Wnt/beta-catenin reporter cell assay, activator, plate reader | activation, % at 9.35 µM | 300,000 compounds, 1.2% hits; in the data active = activation above about 30%, passing the limit was not always enough; inconclusive = no clear call, values can overlap the other calls;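 also: 0% = neutral control wells and 100% = positive control wells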
* = called active by the depositor; ? = inconclusive; · = no result shown.

SMILES	MITF act	esBAF inh	PAX8 reporter	EWS-Fli inh	TRPM1 prom inh	Wnt act
O=C1Nc2ccc(Br)cc2/C1=C/C(=O)c1ccccc1	·	·	-13	32	75*	-9
Cc1n[nH]c(=O)n1-c1ccc(OCc2ccccc2)cc1	51	44*	-43	-92	-51	5
O=C(Cn1cnc2ccccc21)N/N=C/C(Br)=C/c1ccccc1	-5	·	20	·	4	37*
Cc1ccc(Cc2c(-c3ccc(F)cc3)nc3cc(C)ccn23)cc1	·	44*	-141	-69	·	16
Cc1nn(-c2ccccc2)c(C)c1-c1cc(C(=O)N/N=C/c2cccnc2)[nH]n1	·	·	11	13	·	6
O=C(c1ccc(COc2ccccc2[N+](=O)[O-])o1)N1CCCCC1	21	·	·	·	-25	·
C[C@H](CO)N1C[C@H](C)[C@H](CN(C)C(=O)Nc2ccccc2)Oc2ccc(NC(=O)CCCCCC(=O)Nc3ccccc3N)cc2CC1=O	·	4	-13	6	·	·
OC1CCC2CN3CCc4c([nH]c5ccccc45)C3CC2C1 (stereo not drawn)	·	62*	·	-15	·	-2
COC(=O)c1ccc(COC(=O)CNC(=O)CNC(=O)c2ccc(OC)cc2)cc1	·	·	-13	14	-3	3
COc1ccccc1/C=C/C(=O)Nc1cccnc1Cl	69	-16	-155	-88	-66	0
CNc1nc(C(=O)O)nc(N2CCOCC2)n1	4	-6	·	-4	-4	1
C[C@@H]1CCCCO[C@H](CN(C)Cc2ccc(Cl)c(Cl)c2)[C@@H](C)CN([C@H](C)CO)C(=O)c2cc(NS(=O)(=O)c3ccc(Cl)cc3)ccc2O1	·	0	28	1	·	·
CC(=O)N1CC2(C1)[C@H](c1ccccc1)[C@@H](CO)N2C(=O)c1ccncc1	·	·	3	0	·	·
CN(C)CCNCCCNc1c2ccccc2nc2cccc([N+](=O)[O-])c12	·	·	20	6	103*	?
COc1ccc(NC(=O)N2CCCCN3[C@@H](CO)[C@@H](c4ccc(C#Cc5ccccn5)cc4)[C@@H]3C2)cc1	·	1	-24	-6	·	·
Cc1ccc(-c2nn(-c3ccccc3)cc2/C=N/NC(=O)c2ccc(Br)o2)cc1	56	64*	·	·	-52	·
O=S(=O)(c1ccccc1F)N1CC[C@H]2[C@H](CO)Nc3ccc(-c4ccccc4)cc3[C@H]21	·	7	-21	-7	·	·
O=C(NN1C(=O)C2C3c4ccccc4C(c4ccccc43)[C@@H]2C1=O)c1ccccc1 (stereo partly drawn)	-7	·	4	5	9	30*
O=C1CCC(C(=O)OCC(=O)c2ccccc2)N1 (stereo not drawn)	-1	13	-11	-4	0	-1
C[C@@H]1CCCCO[C@@H](CN(C)CC2CCCCC2)[C@@H](C)CN([C@@H](C)CO)C(=O)c2cc(NC(=O)Nc3ccc(C(F)(F)F)cc3)ccc2O1	·	1	100*	65*	·	·
O=C(COc1ccc(Cl)cc1Br)Nc1ccncc1	71	79*	0	-100	-70	11
Cc1ccc(NC(=O)CN(C)S(=O)(=O)c2cccs2)cc1C	45	98*	·	-35	-44	3
O=C1C(C=Nc2ccccc2O)=C(O)c2ccccc21	16	-78	·	-66	-16	36*
Cc1ccc(OCc2cc(C(=O)N3CCC(Oc4cccnc4)CC3)no2)cc1C	13	10	-3	-4	-12	5
c1ccc(Cn2ccnc2-c2ccco2)cc1	52	56*	-83	·	-37	28
SMILES	MITF act	esBAF inh	PAX8 reporter	EWS-Fli inh	TRPM1 prom inh	Wnt act
Cn1c(SCC(=O)N/N=C/c2ccc([N+](=O)[O-])s2)nnc1-c1ccccc1	-70	·	33	49	71*	-1
NC(=O)c1cccc(-c2cnc(N)c(C(=O)c3cccnc3)n2)c1	-60	-19	·	·	61*	·
C[C@@H]1CN([C@@H](C)CO)C(=O)c2cc(C#Cc3ccccc3F)cnc2O[C@@H]1CN(C)C(=O)c1ccc2c(c1)OCO2	·	-5	·	-3	·	·
CCN(CC)S(=O)(=O)c1ccc(C(=O)Nc2cc3oc4ccccc4c3cc2OC)cc1	5	·	-12	·	-1	·
COc1ccc(Cn2c(-c3ccco3)nc3oc4ccccc4c(=O)c3c2=O)cc1	·	68*	-21	·	-38	7
COc1cc(O)sc1C=Nc1ccc(Cl)cc1	6	55*	3	-27	-10	15
CCOC(=O)CSc1nc2cc(C)ccc2cc1C#N	40	44*	-195	·	-92	49*
COC(=O)c1ccc(-c2ccc(OC)c([C@H]3[C@H]4C=CC[C@@H](C)[C@@H]4C(=O)N3Cc3ccccc3)c2)cc1	26	79*	12	4	-23	2
COc1ccc(-c2nc(NC(=O)c3ccco3)sc2C)cc1	·	65*	-105	-42	·	16
